Laboratory results published in PubChem BioAssay (NCATS).
Results filed as inconclusive are left out. A call without a number means that no potency is given here. Unmarked numbers belong to inactive results. The source made the active and inactive calls. The call rests on the fitted dose curve; in most records, active means well fitted curve in the direction sought with a large enough effect; inconclusive means small, poorly fitted or top-dose-only effect, or another doubt; inactive means no such curve, though single readings can be large; an effect the other way counts as inactive or inconclusive.

Key:
[1] = Primary qHTS for inhibitors of nuclear receptor binding SET domain protein 2 (NSD2) in an isogenic RCH-ACV NSD2 p.E1099K mutant (9B) (AID 1645876); details: RCH-ACV NSD2 E1099K (9B) viability, CellTiter-Glo, 72 h; series mostly up to 44.9 µM
[2] = Primary qHTS for inhibitors of nuclear receptor binding SET domain protein 2 (NSD2) in an RCH-ACV wild type WT cells (2C) (AID 1645877); details: RCH-ACV (leukaemia line) NSD2 WT (2C) viability, CellTiter-Glo, 72 h; series mostly up to 44.9 µM
Further: nearly all actives have a fitted effect of over 70% in size.

Question: What does the source list for `COC(=O)C1=CO[C@@H](O[C@@H]2O[C@H](CO)[C@@H](O)[C@H](O)[C@H]2O)[C@@H]2[C@@](C)(O)[C@@H](O)C[C@]12O`?
Answer: Potency [1]: inactive; Potency [2]: inactive

Question: Which results are given for `CC1=CCC2C(C)(CO)CCCC2(C)C1CC12OC1C(O)C(CO)=CC2O` (stereo not given)?
Answer: Potency [1]: inactive; Potency [2]: inactive

Question: What does the source list for `COc1ccc(/C=C/C(=O)O[C@@H]2[C@@H](O)[C@H](C)O[C@@H](OC3C4C=COC(O[C@@H]5O[C@H](CO)[C@@H](O)[C@H](O)[C@H]5O)C4C4(CO)OC34)[C@@H]2O)cc1OC` (stereo not given in full)?
Answer: Potency [1]: inactive; Potency [2]: inactive

Question: Which Potency [1] does the source give for `CC[C@H]1OC(=O)[C@H](C)[C@@H](OC2C[C@@](C)(OC)[C@@H](O)[C@H](C)O2)[C@H](C)[C@@H](OC2O[C@H](C)C[C@H](NC)[C@H]2O)[C@](C)(O)C[C@@H](C)CN(C)[C@H](C)[C@@H](O)[C@]1(C)O` (stereo not given in full) here?
Answer: The Potency was “inactive”.

Question: What about the Potency [2] of the same molecule?
Answer: Its Potency is “inactive”.

Question: With `COc1c(OC2OC(CO)C(O)C(O)C2O)ccc(O)c1C(=O)OCc1ccccc1O[C@@H]1O[C@H](CO)[C@@H](O)[C@H](O)[C@H]1O` (stereo not given in full) as the molecule, how does the Potency [1] read?
Answer: Its Potency is “inactive”.

Question: And the Potency [2]?
Answer: The Potency was “inactive”.

Question: Which results are given for `CC1(C)CC2C(C1)C1(C)CCC13OC3(CO)C2O` (stereo not given)?
Answer: Potency [1]: inactive; Potency [2]: inactive

Question: Which Potency [1] does the source give for `Cc1coc2c1CC1OC1(C)CCC1OC1(C)C2` (stereo not given) here?
Answer: Its Potency is “inactive”.

Question: What about the Potency [2] of the same molecule?
Answer: Its Potency is “inactive”.

Question: With `CC(C#N)C(C)O[C@@H]1O[C@H](CO)[C@@H](O)[C@H](O)[C@H]1O` (stereo not given in full) as the molecule, how does the Potency [1] read?
Answer: The Potency was “inactive”.

Question: What about the Potency [2] of the same molecule?
Answer: The Potency was “inactive”.

Question: What does the source list for `C/C1=C\C[C@H](O[C@@H]2O[C@H](CO)[C@@H](O)[C@H](O)[C@H]2O)/C(C)=C/[C@H]2OC(=O)[C@H](C)[C@@H]2CC1`?
Answer: Potency [1]: inactive; Potency [2]: inactive

Question: Which activity change, negative = viability loss [1] does the source give for `C[C@@H]1O[C@@H](O[C@H]2[C@H](OC(=O)[C@]34CCC(C)(C)C[C@H]3C3=CCC5[C@@]6(C)C[C@H](O)[C@H](O[C@@H]7O[C@H](CO)[C@@H](O[C@@H]8O[C@H](CO)[C@@H](O)[C@H](O)[C@H]8O)[C@H](O)[C@H]7O)[C@@](C)(CO)C6[C@H](O)C[C@@]5(C)[C@]3(C)C[C@H]4O)OC[C@H](O)[C@@H]2O)[C@H](O)[C@H](O)[C@H]1O[C@@H]1OC[C@@H](O)[C@H](O[C@@H]2OC[C@](O)(CO)[C@H]2O)[C@H]1O` (stereo not given in full) here?
Answer: Its activity change, negative = viability loss is -3.67% [at 9.23 µM].

Question: And the activity change, negative = cell killing [2]?
Answer: Its activity change, negative = cell killing is 2.2% [at 9.23 µM].
